# HTT-AS act: activates huntingtin-antisense promoter activity. Potency, µM (highest dose often 57.5 µM), without a hit: top-dose activity change, positive = activation, usual class: activators. HEK293 HTT-AS promoter firefly luciferase reporter, 24 h; response scale: percent change from vehicle, -100% = no light. 48,000 compounds, 0.24% hits; further: potency means the concentration at half of the fitted maximal effect; nearly all actives have a fitted effect of over 55% in size
#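 Firefly luciferase readout (Dual-Glo, 10 min RT) after 24 h, 37 °C compound exposure (final up to 57.5 uM) of HEK293 reporter cells cultured 24 h beforehand; PTC124 at 50 uM final as control inhibitor; activity scaled vehicle 0%, zero RLU -100%.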
# DRV1 agonist: agonists of human resolvin D1 receptor DRV1 (GPR32); 48,000 compounds, 2.5% hits; CHO-K1 GPR32 beta-arrestin PathHunter luminescence, 90 min; zero percent set by DMSO-only wells; AID 1346428; activation, % at 76.9 µM; O75388;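 active means activation of at least 60% and not above a set upper limit, about 1 call in 100 departs from these limits; inconclusive means activation of 40% to 60%, or above that upper limit; inactive means activation under 40%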; further: 0% is about no effect
#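 Readings come from a cell-based beta-arrestin complementation format: CHO-K1 GPR32 stable cells (2,500/well) treated 90 min with compounds, then beta-Gal substrate added for 1 h before chemiluminescence imaging.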
# GALK inhibitor: GALK (human) enzyme inhibition | Potency, µM (doses to about 57.5 µM), for the others: at the top dose activity, negative = inhibition, hits mostly inhibitors | P51570 | 44,000 tested, under 10 active | recombinant GALK, Kinase-Glo ATP luminescence, 1 h;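 further: plate controls were full GALK reaction for no effect and reaction lacking GALK for full effect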
#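 Compounds were pinned into ATP buffer, then GALK-galactose mix was added (final 5 nM enzyme, 35 uM ATP, 100 uM galactose, pH 8.0). After 1 h at room temperature, Kinase-Glo Plus was added and luminescence read.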
# B2AR arrestin ag: beta-arrestin recruitment by human beta2-adrenergic receptor ligands | P07550 | HTLA Tango cells, beta-arrestin recruitment, luciferase luminescence, 18 h | Potency, µM (highest dose often 46.1 µM), most hits filed as activators | 44,000 tested, under 10 active | AID 1347077;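 further: potency means the concentration at half of the fitted maximal effect; 0% = DMSO and full agonism = EC100 isoproterenol or metaproterenol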
# Target sequence (P07550 whole entry, looked up): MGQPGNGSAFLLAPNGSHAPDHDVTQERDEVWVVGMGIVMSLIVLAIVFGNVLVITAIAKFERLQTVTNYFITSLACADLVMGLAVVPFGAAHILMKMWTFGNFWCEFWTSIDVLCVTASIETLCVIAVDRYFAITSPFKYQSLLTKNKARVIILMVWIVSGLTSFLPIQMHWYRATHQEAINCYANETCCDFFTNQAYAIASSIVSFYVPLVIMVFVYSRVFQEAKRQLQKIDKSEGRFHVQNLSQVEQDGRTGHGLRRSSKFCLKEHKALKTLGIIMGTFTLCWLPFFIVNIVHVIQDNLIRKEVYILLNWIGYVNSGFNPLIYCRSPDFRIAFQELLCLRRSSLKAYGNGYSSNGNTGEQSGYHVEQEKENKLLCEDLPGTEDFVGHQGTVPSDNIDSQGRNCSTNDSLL
#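 Tango cells expressing recombinant beta2-AR and beta-arrestin were treated with compounds (up to 46 microM titration) in DMEM with 1% FBS for 18 hr at 37 degrees C. Beta-arrestin recruitment drove tTA-dependent luciferase, read by luminescence; curves were fitted and classed.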
# HTT promoter inh: inhibitors of huntingtin promoter activity; HEK293 HTT promoter firefly luciferase reporter, 24 h; Potency, µM (series often up to 57.5 µM), inactives show at the highest dose activity change, negative = inhibition, most hits filed as inhibitors; 48,000 compounds, 0.93% hits; AID 1508623; further: potency means the concentration at half of the fitted maximal effect; nearly all actives have a fitted effect of over 50% in size
#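 Luminescence was read after Dual-Glo reagent and a 10 min room-temperature incubation. Values were normalized to vehicle (0% activity) and zero RLU (-100% activity). Reporter HEK293 cells had been exposed to compounds (up to 57.5 uM final) for 24 h.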
# PTAP-TSG101 blk: TSG101-PTAP interaction inhibition, HIV-1 budding; Fluorescence polarization, FITC-PTAP peptide/Tsg101, 20 min; Potency, µM (highest dose often 115 µM), hits mostly inhibitors; 44,000 tested, under 10 active; AID 1347069; further: potency means the concentration at half of the fitted maximal effect; 0% is about no effect
#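 qHTS FP binding, 20 min r.t.: 10 uM Tsg101 domain + 50 nM FITC-PTAP peptide, pH 7.5 HEPES buffer with TCEP and EDTA.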
# Numbers without * were called inactive; i = inactive; u = inconclusive; x = no result given; ! = a repeat was not active; [ ] = another dose, or the depositor's remark. Rows were chosen to be rich in hits. Some 3.7% of all compounds tested hit in one or more screens of this group. Unless noted, the call rests on the fitted dose curve; in most records, active means well fitted curve in the direction sought with a large enough effect; inconclusive means small, poorly fitted or top-dose-only effect, or another doubt; inactive means no such curve, though single readings can be large; an effect the other way counts as inactive or inconclusive.
SMILES,HTT-AS act,DRV1 agonist,GALK inhibitor,B2AR arrestin ag,HTT promoter inh,PTAP-TSG101 blk
CCOc1ccc(-c2ncnn2-c2sc3c(c2C#N)CCCCC3)cc1,15%,102*,0%,i,-5%[11.5 µM],i
COc1cccc(NC(=O)/C(C#N)=C/c2ccc(-c3ccc(C)cc3)o2)c1,-21%,-25,2%,i,u,40µM*
CCC(=O)Nc1ccc(-c2nc3ncccc3o2)cc1C,11µM*,u,-14%,i,31%,i
Cc1ccc(CSc2nc3ccc(NC(=O)COc4ccccc4)cc3s2)cc1,-9%,74*,0%,i,0%,i
CC1(C)CC(=O)c2c(C(F)(F)F)nn(-c3ccc(C(N)=O)c(NC4CCC(OC(=O)CN)CC4)c3)c2C1 (stereo not drawn),-61%,x,x,x,u,x
COCCCOc1ccnc(CS(=O)c2nc3ccccc3[nH]2)c1C (stereo not drawn),13%,11,x,x,15%,x
Cc1ccc(SCCNC(=O)CN(c2cccc(C)c2C)S(C)(=O)=O)cc1,-38%,76*,0%,i,u,i
Cc1cc2nc(-c3cccc(NC(=O)COc4ccc(Cl)c(C)c4)c3)oc2cc1C,u,2,8%,i,41%,i
COc1ccc(-c2nc3ccccc3s2)cc1NC(=O)c1ccc(C#N)cc1F,-10%,7,-2%,i,-5%,i
Cc1nc2nc(C)c(CCC(=O)NCc3cccc(Cl)c3)c(C)n2n1,-18%,-3,-2%,i,1%,i
Cc1ccc(C)c(NC(=O)NCc2ccc3c(c2)CCN3C(=O)c2ccccc2)c1,-27%,11,3%,i,u,i
COc1ccc(-c2nc3ccccc3s2)cc1NC(=O)c1cccc([N+](=O)[O-])c1C,2µM*,-13,7%,i,71%,i
CNC(=O)c1ccc(N2C(=S)N(c3cnc(C#N)c(C(F)(F)F)c3)C(=O)C23CCC3)cc1F,-9%,x,x,x,u,x
O=C(Nc1ccccc1)c1ccc(Cl)c(S(=O)(=O)Nc2ccccc2)c1,u,91*,8%,i,7%,i
CC(=O)Nc1ccc(S(=O)(=O)Nc2nc3n(n2)C(c2ccccc2)C=C(c2ccc(Cl)cc2)N3)cc1 (stereo not drawn),-4%,84*,-9%,i,1%,u
O=c1[nH]c(=O)n([C@H]2O[C@H](CO)[C@@H](O)[C@@H]2O)cc1/C=C\Br,-4%,-5,x,x,5%,x
CCOc1ccc(NC(=O)CCc2c(C)nc3cc(-c4ccc(Cl)cc4)nn3c2C)cc1,-80%,-13,1%,i,u,i
COc1nnc(-c2ccc(N3CCCCC3)c(NC(=O)c3ccccc3Cl)c2)c2ccccc12,-87%,-5,2%,i,11µM*,i
O=C(Nc1ccc(Br)cc1)c1ccc(F)c(S(=O)(=O)N2CCCc3ccccc32)c1,-45%,-4,3%,i,2.2µM*,i
CCOc1ccccc1N(CC)C(=O)c1cc2c(=O)[nH]c3ccc(C)cc3c2s1,-80%,-17,4%,i,2.5µM*,i
COc1ccc(Nc2oc(-c3ccc(COc4ccc(OC)cc4)o3)nc2C#N)cc1,-34%,71*,1%,i,u,i
CNC(=O)c1cccc(-c2ccc3c(N4CCOC[C@H]4C)nc(N4CCOC[C@H]4C)nc3n2)c1,-28%,x,x,x,u,x
Cc1ccc(NC(=O)c2sc3nc(-c4ccc(F)cc4)ccc3c2N)cc1F,4%,86*,0%,i,0%,i
CCOc1ccccc1CNCc1cccn1-c1nnc(N2CCN(c3ccccc3)CC2)s1,-46%,48,-6%,i,25µM*,i
Cc1cccc(N2CCN(C(=O)CCCCn3c(=O)[nH]c4ccsc4c3=O)CC2)c1C,-40%,62*,-4%,i,u,i
SMILES,HTT-AS act,DRV1 agonist,GALK inhibitor,B2AR arrestin ag,HTT promoter inh,PTAP-TSG101 blk
NC(=O)C1(N2CCCCC2)CCN(CCCN2c3ccccc3CCc3ccc(Cl)cc32)CC1,-38%,u,x,x,u,x
CCOc1ccc(CCNC(=O)CCCn2c(=O)c3cccn3c3cccnc32)cc1,-7%,-12,2%,i,0%,i
COc1ccc(N2CCN(c3ccc(-c4nc(-c5cccc(C)c5)no4)cc3[N+](=O)[O-])CC2)cc1,21%,10,-13%,i,25%,i
Cc1oc(-c2ccccc2F)nc1CSCC(=O)N1CCN(c2ccccc2)CC1,-64%,4,9%,i,22µM*,i
C[C@@H]1[C@H](C)CC[C@]2(C(=O)O)CC[C@]3(C)C(=CC[C@@H]4[C@@]5(C)CC[C@H](O)C(C)(C)[C@H]5CC[C@]43C)[C@@H]12,-19%[116 µM],x,x,x,-12%[116 µM],x
COc1ccc(C2c3c(-c4ccc(F)cc4)n[nH]c3C(=O)N2c2ccccc2)cc1OC (stereo not drawn),-15%,1,3%,i,-2%[11.5 µM],i
O=C(Nc1cccc2c(=O)cc(-c3nn[nH]n3)oc12)c1ccc(OCCCCc2ccccc2)cc1,-31%,94*,x,x,u,x
CCc1ccccc1N(C)S(=O)(=O)c1ccc2[nH]cc(C(=O)NCCOC)c(=O)c2c1,-23%,-7,1%,i,u,i
CCC(C)(C)c1ccc(CC(C)CN2C[C@@H](C)O[C@@H](C)C2)cc1 (stereo partly drawn),-11%,113*,x,x,-5%,x
O=C(Cn1nnnc1-c1ccccc1F)Nc1ccc(OC(F)(F)F)cc1,-9%,75*,-2%,i,-4%,i
CCN1CCN(CC(=O)Nc2ccc(-c3cccc4c(=O)cc(N5CCOCC5)oc34)c3sc4ccccc4c23)CC1,-36%,x,x,x,-21%,x
O=c1[nH]c(-c2ccc(C(F)(F)F)cc2)nc2c1CSCC2,-5%,x,x,x,-1%,x
O=C(O)CCCCCC(=O)NN=C1CCCC1,-9%,x,x,x,0%,x
C#C[C@]1(O)CC[C@@H]2[C@@H]3CCC4=CC(=O)CC[C@@H]4[C@H]3CC[C@@]21CC,-28%,x,x,x,-9%,x
Fc1ccc(NCc2cccn2-c2nnc(N3CCOCC3)s2)cc1,4%,67*,1%,i,-4%,i
OC[C@H]1O[C@@H](n2cnc3c2NC=NC[C@@H]3O)C[C@H]1O,-21%,x,x,x,-9%,x
CC(C)(C)c1ccc(C(=O)NCC(c2cccs2)S(=O)(=O)c2ccc(F)cc2)cc1 (stereo not drawn),-58%,-5,2%,i,20µM*,i
Cc1ccccc1NC(=O)CSc1nc2ccc(NC(=O)CCc3ccccc3)cc2s1,-17%,4,0%,i,-5%,i
Cc1ccc2oc(-c3cc(NC(=O)CC(C)C)ccc3Cl)nc2c1,x,14,1%,i,x,i
CCCCNc1c(C(=O)OCC)c(C)nc2c1cnn2CC,-31%,76*!,x,x,-16%,x
